Results on 28 compounds are retold here after the supplement of paper PMC6522484.

In assay [1] the test system is DLD1. The assay is described as follows: cell viability (CellTiter-Glo) relative to plate median (fraction of plate median); higher = more viable cells. The following applies: 5 µM; treatment time 24 h; reporter: 7TFP. Summed up: (§1)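 On parallel plates, a Tecan F500 reader recorded either firefly luciferase or CellTiterGlo luminescence. The plates held colorectal cancer cells stably transduced with lentiviral TCF/Wnt firefly luciferase reporters (7TFP or TCF4/Wnt), seeded in 384-well format and treated 24 h later with library compounds at a final 5 µM for 24 h. Per-well signals were normalised to the plate median (webcellHTS2, additive, no log transformation), and two independent replicates were averaged.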
In general terms: In ATP-based viability assays light output follows the ATP content of the culture.

Assay [2] deals with HCT116. The description is as above. The following applies: 5 µM; treatment time 24 h; reporter: TCF4/Wnt. Summed up:
as §1

In assay [3] the test system is SW480. Described as above. The following applies: 5 µM; treatment time 24 h; reporter: 7TFP. In short, it runs like this: as §1
The subject of assay [4] is DLD1. The assay is described as follows: TCF/Wnt firefly luciferase reporter signal relative to plate median (fraction of plate median); higher = higher Wnt reporter signal. The settings on record: 5 µM; treatment time 24 h; reporter: 7TFP. Summed up:
as §1

Assay [5] relates to SW480. The assay is described as above. The settings on record: 5 µM; treatment time 24 h; reporter: 7TFP. Summed up:
as §1

Values joined by “and” are separate entries in the source; they are usually repeats but may differ in a detail not shown here. Identical values can stand only once. ± gives the standard deviation of the averaged measurements.

In the case of `COc1cc2c3cc1Oc1cc(ccc1O)C[C@@H]1c4c(cc(OC)c(O)c4Oc4ccc(cc4)C[C@@H]3N(C)CC2)CC[N+]1(C)C`, the cell viability in assay [1] came to 0.992 ± 0.012; in assay [2], 1.01 ± 0.1; in assay [3], 1.01 ± 0.045. Further, the results for the “TCF/Wnt firefly luciferase reporter signal” value in assay [4] and in assay [5] were 0.977 ± 0.089 and 1.07 ± 0.05, respectively.
In the case of `O=C(O)CCCc1ccccc1`, the cell viability in assay [1] was 1.03 and 0.95; in assay [2] it was 0.968 and 0.85; in assay [3], 0.993 and 1. In addition, the “TCF/Wnt firefly luciferase reporter signal” value in assay [4] was 1.15 and 1.08; in assay [5], 1.01 and 1.04.
Take `C[C@@H]1O[C@@H](OC[C@H]2O[C@@H](Oc3c(-c4ccc(O)c(O)c4)oc4cc(O)cc(O)c4c3=O)[C@H](O)[C@@H](O)[C@@H]2O)[C@H](O)[C@H](O)[C@H]1O` [RUTOSIDE  (rutin)]: the cell viability in assay [1] is 0.972; in assay [2], 0.881 ± 0.16; in assay [3], 1.01 ± 0.016. Moreover, the “TCF/Wnt firefly luciferase reporter signal” value in assay [4] was 1.03 ± 0.042; in assay [5], 0.769 ± 0.53.
The matching figures for `CN(C)/N=N/c1[nH]cnc1C(N)=O`: 0.982 ± 0.015, 0.986 ± 0.02, 0.971 ± 0.0099, 1.06 ± 0.11 and 1.06 ± 0.11.
Consider `CC=CC(=O)N(CC)c1ccccc1C`, for which the cell viability came out at 0.931 ± 0.093 in assay [1], 1.05 ± 0.028 in assay [2] and 1.01 ± 0.021 in assay [3]. Moreover, the entries for the “TCF/Wnt firefly luciferase reporter signal” value in assay [4] and in assay [5] were 0.953 ± 0.081 and 0.8525 ± 0.0078, respectively.
As for `CCCCN(CCCC)CCCOC(=O)c1ccc(N)cc1`, the cell viability in assay [1] was 0.877 ± 0.033; in assay [2], 0.92 ± 0.13; in assay [3], 0.954 ± 0.053. Also, the “TCF/Wnt firefly luciferase reporter signal” value came to 1.11 ± 0.014 in assay [4] and 0.993 ± 0.011 in assay [5].
`OC[C@H]1O[C@@](CO)(O[C@H]2O[C@H](CO)[C@@H](O)[C@H](O)[C@H]2O)[C@@H](O[C@H]2O[C@H](CO)[C@@H](O)[C@H](O)[C@H]2O)[C@@H]1O`: the figures for the cell viability in assay [1], in assay [2] and in assay [3] were 1.01 ± 0.047, 1.05 ± 0.014 and 1 ± 0.025, respectively. Besides, the “TCF/Wnt firefly luciferase reporter signal” value in assay [4] was 0.9905 ± 0.0078; in assay [5], 0.989 ± 0.073.
The matching figures for `O=C(O)c1cc(-c2ccc(F)cc2F)ccc1O`: 0.973 ± 0.0042, 1.07 ± 0.057, 1.01 ± 0.021, 1.32 ± 0.13 and 1.16 ± 0.021.
The matching figures for `CC[N+](CC)(CC)CCOc1cccc(OCC[N+](CC)(CC)CC)c1OCC[N+](CC)(CC)CC`: 0.9365 ± 0.0021, 0.972 ± 0.017, 0.945 ± 0.093, 0.989 ± 0.1 and 0.873 ± 0.21.
With `CCCCCNC(=N)N/N=C/c1c[nH]c2ccc(OC)cc12`, the cell viability in assay [1] worked out at 0.877 ± 0.1; in assay [2], 0.964 ± 0.031; in assay [3] it was 1.045 ± 0.0071. The “TCF/Wnt firefly luciferase reporter signal” value in assay [4] turned out to be 1.1 ± 0.028; in assay [5], 1.045 ± 0.0071.
Turning to `C=C1C(=O)[C@]23[C@H](CC[C@@H]1[C@@H]2O)[C@]12CO[C@@]3(O)[C@H](O)[C@H]1C(C)(C)CC[C@@H]2O`, the cell viability in assay [1] was found to be 0.931 ± 0.058; in assay [2], 1.12 ± 0.19; in assay [3], 1.045 ± 0.0071. Also, the “TCF/Wnt firefly luciferase reporter signal” value in assay [4] came to 0.876 ± 0.015; in assay [5], 0.731 ± 0.035.
The matching figures for `C/C1=C\CCC(=O)C2CC(C)(C)C2CC1` (stereo not given): 0.9755 ± 0.00071, 0.908 ± 0.14, 0.939 ± 0.012, 0.918 ± 0.098 and 1.004 ± 0.0078.
Take `O=c1cc(-c2ccccc2)oc2cccc(O)c12`: the cell viability is 0.972 ± 0.068 in assay [1], 1.04 ± 0.073 in assay [2] and 1.04 ± 0.058 in assay [3]. The results for the “TCF/Wnt firefly luciferase reporter signal” value in assay [4] and in assay [5] were 0.98 ± 0.0085 and 1.03, respectively.
The matching figures for `NS(=O)(=O)c1cc2c(cc1Cl)N=CNS2(=O)=O`: 0.965 ± 0.093, 0.973 ± 0.081, 0.891 ± 0.018, 0.828 ± 0.18 and 0.984 ± 0.011.
Take `CC(C)c1cccc(=O)c(O)c1`: the cell viability in assay [1] was 1.11 ± 0.13; in assay [2] it was 1.07 ± 0.042; in assay [3], 1.1 ± 0.021. Moreover, the “TCF/Wnt firefly luciferase reporter signal” value in assay [4] is 1.03 ± 0.073; in assay [5] it was 0.985 ± 0.064.
The matching figures for `CC(=O)NS(=O)(=O)c1ccc(NC(=O)c2ccccc2C(=O)O)cc1`: 0.946 ± 0.047, 0.905 ± 0.13, 0.93 ± 0.035, 1.04 ± 0.057 and 1.1 ± 0.042.
The matching figures for `C=C1C(=O)O[C@H]2C[C@@H]1C(OC(C)=O)C/C(C)=C/CC/C(C)=C/CC[C@@]2(C)O` (stereo not given in full): 0.888 ± 0.067, 0.999 ± 0.058, 1.06 ± 0.014, 0.885 ± 0.13 and 0.892 ± 0.0092.
On to `COc1c(-c2coc3cc4c(cc3c2=O)CC(O)C(C)(C)O4)ccc2c1C=CC(C)(C)O2` (stereo not given), for which the values for the cell viability in assay [1], in assay [2] and in assay [3] were 0.973 ± 0.081, 0.973 ± 0.12 and 1.02 ± 0.079, respectively. The “TCF/Wnt firefly luciferase reporter signal” value in assay [4] amounted to 0.869 ± 0.0014; in assay [5], 0.946 ± 0.077.
The matching figures for `C=C(CC)C(=O)c1ccc(OCC(=O)O)c(Cl)c1Cl`: 1.01 ± 0.046, 1.01 ± 0.046, 1.03 ± 0.05, 1.11 ± 0.11 and 1.095 ± 0.0071.
With `O=C(O)[C@@H](O)[C@H](O)[C@H](O)[C@@H](O)C(=O)O`, the cell viability is 0.971 ± 0.023 in assay [1], 1.03 ± 0.05 in assay [2] and 1 ± 0.051 in assay [3]. The “TCF/Wnt firefly luciferase reporter signal” value worked out at 1.06 ± 0.035 in assay [4] and 1.03 ± 0.028 in assay [5].
The matching figures for `OCc1c[nH]c2ccccc12`: 1.01, 0.93 ± 0.03, 0.948 ± 0.042, 1.06 ± 0.064 and 0.992 ± 0.026.
The matching figures for `C=CCc1ccccc1OCC(O)CNC(C)C` (stereo not given): 1.03 ± 0.055, 1.04 ± 0.035, 0.961 ± 0.035, 1.1 ± 0.27 and 0.852 ± 0.077.
The matching figures for `O=C(N[C@H](CO)[C@H](O)c1ccc([N+](=O)[O-])cc1)C(Cl)Cl`: 0.939 ± 0.013, 0.918 ± 0.14, 1.04 ± 0.042, 1.09 ± 0.085 and 1 ± 0.013.
In the case of `NC(CO)C(=O)NNCc1ccc(O)c(O)c1O` (stereo not given), the cell viability in assay [1] was determined as 1.03 ± 0.028; in assay [2] it was 1.07 ± 0.13; in assay [3], 1.02 ± 0.021. Also, the “TCF/Wnt firefly luciferase reporter signal” value in assay [4] came to 1.07 ± 0.021; in assay [5], 1.08 ± 0.021.
The matching figures for `NC(=O)CC[C@H](N)C(=O)O`: 1.02 ± 0.014, 0.923 ± 0.11, 1.02 ± 0.069, 1.02 ± 0.14 and 1.07 ± 0.064.
The matching figures for `CC(=O)O[C@@H]1CC[C@@]2(C)C(C[C@@H](OC(C)=O)[C@@]3(C)C4=CC(=O)O[C@@H](c5ccoc5)[C@]4(C)CCC23)C1(C)C` (stereo partly drawn) [3alpha-ACETOXYDIHYDRODEOXYGEDUNIN]: 1 ± 0.021, 1.04 ± 0.11, 0.956 ± 0.026, 1.25 ± 0.22 and 1.11 ± 0.028.
`C[C@]12C=CC(=O)C=C1CC[C@@H]1[C@@H]2[C@@H](O)C[C@@]2(C)[C@H]1CC[C@]2(O)C(=O)CO`: the cell viability was 1.01 ± 0.014 in assay [1], 1.09 ± 0.035 in assay [2] and 1.04 ± 0.069 in assay [3]. For the same compound, the “TCF/Wnt firefly luciferase reporter signal” value in assay [4] came to 1.03 ± 0.035; in assay [5], 1.04 ± 0.088.
The matching figures for `CNCCC(Oc1ccc(C(F)(F)F)cc1)c1ccccc1` (stereo not given): 0.9505 ± 0.00071, 0.952 ± 0.12, 0.948 ± 0.069, 1.2 ± 0.26 and 0.993 ± 0.052.
